Most compounds without a hit are left out; they make up all but 4.5% or so of the library.
Efflux pump inh = inhibitors of Candida efflux pumps in yeast, primary screen, S. cerevisiae, Nile Red, multiplex; inhibition, % at 10 µM; actives 0.44% (n = 330,000); S. cerevisiae Candida pump triplex;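 active = plate passing quality check with inhibition over a set limit, or well fluorescence over plate mean plus 4 SD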;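 also: Nile Red retained in pooled yeast measured as flow cytometry median fluorescence; higher means more Nile Red kept so more efflux inhibition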
ALR inh = inhibitors of human ALR sulfhydryl oxidase, primary screen, biochemical, H2O2 detection, HRP-luminol luminescence, single point | FAD-linked sulfhydryl oxidase ALR (Homo sapiens), P55789 | purified ALR, DTT oxidation | inhibition, % (test concentration not listed) | actives 3.8% (n = 290,000);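 active = mean replicate inhibition above about 79%, with every replicate also reaching it, limit read from the data; inconclusive = only one of the two criteria met; inactive = mean below limit and not every replicate reaching it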
GRK2 inh = compounds blocking aptamer binding on GRK2 – biochemical, human GRK2, bead flow cytometry, HTS, primary screen. FAM-aptamer displacement from GRK2. AID 488847, 2010. actives 0.59% (n = 330,000). Beta-adrenergic receptor kinase 1 (Homo sapiens), P25098. inhibition of aptamer binding, % at 10 µM;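 active = inhibition of aptamer binding above 40%, roughly 3 SD of noise, on plates passing a quality check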;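 also: median bead fluorescence of bound FAM aptamer so fluorescent compounds give negative values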
Target sequence (P25098 whole entry, looked up): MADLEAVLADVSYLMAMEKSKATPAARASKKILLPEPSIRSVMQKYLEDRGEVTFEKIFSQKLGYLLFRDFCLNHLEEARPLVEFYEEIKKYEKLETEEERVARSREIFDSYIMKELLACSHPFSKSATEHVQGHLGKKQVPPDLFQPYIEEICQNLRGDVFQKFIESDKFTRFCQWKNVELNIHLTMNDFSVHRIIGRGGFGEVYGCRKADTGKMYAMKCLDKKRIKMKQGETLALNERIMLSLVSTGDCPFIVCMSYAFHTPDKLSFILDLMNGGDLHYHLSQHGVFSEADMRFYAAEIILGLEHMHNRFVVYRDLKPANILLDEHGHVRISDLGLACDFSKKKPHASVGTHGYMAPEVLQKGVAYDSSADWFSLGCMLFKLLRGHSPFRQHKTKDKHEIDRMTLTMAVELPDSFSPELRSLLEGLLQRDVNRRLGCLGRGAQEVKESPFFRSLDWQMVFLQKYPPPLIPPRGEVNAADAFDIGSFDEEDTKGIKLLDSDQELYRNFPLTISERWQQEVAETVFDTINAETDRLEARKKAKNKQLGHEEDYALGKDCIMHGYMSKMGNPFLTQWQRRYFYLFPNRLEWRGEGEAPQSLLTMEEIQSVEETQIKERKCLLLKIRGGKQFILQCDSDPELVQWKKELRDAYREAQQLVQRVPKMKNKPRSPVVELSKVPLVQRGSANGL
Rtt109 HAT inh = inhibitors of C. albicans Rtt109/Vps75 HAT, primary screen, biochemical, ThioGlo CoA-SH fluorescence, plate reader. Histone acetyltransferase RTT109 (Candida albicans (strain SC5314 / ATCC MYA-2876)), …. purified Rtt109/Vps75, 4 h. inhibition, % at 34.9 µM. actives 0.16% (n = 330,000). AID 540336, 2011;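 active = inhibition of at least 50% in every replicate; inconclusive = best replicate reaches 50% inhibition but some replicates fall short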
Rce1 inhib = yeast Rce1p protease inhibitors, primary screen, biochemical, fluorescence, cell-free homogeneous. yeast membranes, quenched prenylated peptide cleavage fluorescence. actives 0.27% (n = 290,000). calls only. CAAX prenyl protease 2 (Saccharomyces cerevisiae (strain ATCC 204508 / S288c)), Q03530;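 active = fall in fluorescence gain of 50% or more versus controls, with final raw signal at or below 3038400; inconclusive = same 50% fall but final raw signal above 3038400; inactive = fall in fluorescence gain under 50%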
HDAC3 inh = HDAC3 deacetylase inhibitors, primary screen, biochemical, fluorescence, cell-free homogeneous; recombinant HDAC3, fluorogenic peptide/trypsin coupled; inhibition, % at 8.3 µM; actives 0.15% (n = 320,000); Histone deacetylase 3 (Homo sapiens), O15379; in the data active = inhibition above about 26%, passing the limit was not always enough; inconclusive = no clear call, values can overlap the other calls
Of the large screens only hits and unclear results are named; the others gave an inactive call.

O=C(CSc1nc2c(sc3ccccc32)c(=O)n1CCCN1CCCC1)NCc1ccco1	ALR inh 97.9
CCN(CC)CCCN=Cc1c(-c2ccccc2)[nH]n(-c2nc3ccccc3s2)c1=O	ALR inh 98.4
Cc1ccc(O)c(NC(=S)NC(=O)c2ccccc2Cl)c1	ALR inh 97.3 (no result: Rtt109 HAT inh)
Nc1ccc(-c2nc3cc(N)ccc3n2CCO)cc1	ALR inh 98
O=S(=O)(c1ccc(SCc2ccc(Cl)cc2)nc1)N1CCCC1	none (no result: Rce1 inhib)
COc1ccccc1CN(C)C(=O)COC(=O)c1ccc(Cl)nc1	none (no result: Rce1 inhib)
Nc1c(NC2CCCCC2)c2ccccc2oc1=O	ALR inh 99.3
COc1cccc(/C=C2/C(=O)NN(c3ccc(F)cc3)C2=O)c1	ALR inh inconclusive
COc1cccc2sc(Nc3nnc(-c4ccccc4Cl)o3)nc12	ALR inh 86
O=C(c1ccccc1F)N1CCN(S(=O)(=O)c2ccc(S(=O)(=O)N3CCCCC3)cc2)CC1	none (no result: Rce1 inhib)
O=C(Nn1cnnc1)c1ccc(Cl)c([N+](=O)[O-])c1	none (no result: ALR inh)
CCc1ccccc1NNC(=O)c1cc(C)on1	none (no result: HDAC3 inh)
COc1ccc(OC)c(C=NNC(=O)c2ccccc2NS(=O)(=O)c2cccs2)c1	none (no result: Rce1 inhib)
O=C(Oc1csc(=S)n1C(=O)c1ccccc1)c1ccccc1	HDAC3 inh 36.6
Cc1cccc(NC(=O)c2ccccc2C(=O)Nc2cccc(C)c2)c1	none
N/C(=N\OC(=O)c1ccco1)c1ccc(Cl)cc1	ALR inh 99.4
CCCNC(=O)C(Cc1ccc(F)cc1)NC(=O)c1ccccc1 (stereo not drawn)	none (no result: Rce1 inhib)
CCCCCCSc1nc(O)c(C2OC(=O)c3c2ccc(OC)c3OC)c(=O)n1-c1ccccc1 (stereo not drawn)	ALR inh 98.0
O=C(NC1CC1)c1ccc(CSCc2cccc(F)c2)o1	ALR inh 99
CSc1ccc2c(c1)N(CCC1CCCCN1C)c1ccccc1S2 (stereo not drawn)	ALR inh 99.0
COc1cc(-c2nc3ccc(C)cn3c2Nc2ccc3c(c2)OCCO3)ccc1O	ALR inh 91.1
Cc1cc(C(=O)NNc2ccccc2F)no1	ALR inh 98.8
CN(C)c1ccc(C2C3C(=O)N(c4ccc(C(=O)O)cc4)C(=O)C3ON2c2ccccc2)cc1 (stereo not drawn)	ALR inh 76.0, HDAC3 inh inconclusive
Cc1oc(-c2ccc(Cl)cc2)nc1CS(=O)CC(=O)NCCCN(C)C1CCCCC1 (stereo not drawn)	ALR inh 99, Rtt109 HAT inh inconclusive
COc1ccccc1N1CCN(C(=O)c2coc(=O)c(Br)c2)CC1	Rce1 inhib active
CC(=O)Nc1ncc(N=Nc2cccc(C(F)(F)F)c2)s1	none
CC(C)(C)C1CCc2c(sc(NC(=O)C3CC=CCC3C(=O)O)c2C#N)C1 (stereo not drawn)	ALR inh 96.9
CS(=O)(=O)Nc1ccccc1C(=O)Nc1cc(Cl)cc(Cl)c1	GRK2 inh 99.0
CCN(CC)CCNC(=O)c1cc(Nc2ccc(OC)c(OC)c2)nc2ccccc12	none
Cc1nc2c(C(=O)NCCc3ccccc3)c[nH]n2c(=O)c1Cl	none
Oc1ccc(-c2n[nH]c(=S)n2Cc2ccccc2)cc1	ALR inh 97
COc1ccc(-n2c(SCC(=O)Nc3nccs3)nnc2-c2ccc(Cl)cc2)cc1	none (no result: Efflux pump inh, ALR inh, GRK2 inh, Rce1 inhib, HDAC3 inh)
O=C(Nc1ccc(F)c(Cl)c1)c1cncs1	none
COCc1cc(=O)[nH]c2c1c(-c1ccccc1)nn2C	none
O=C(O)CCC(=O)Nc1ccc(N2CCCCCC2)cc1	ALR inh 98.9
Cc1oc(-c2ccc(Cl)cc2)nc1CS(=O)CC(=O)NC1CCCCCC1 (stereo not drawn)	none
Oc1ccc2nnc3c(Br)cnn3c2c1	none
COc1ccc(NC(=O)c2c(C)noc2C(C)C)cc1S(=O)(=O)N1CCCCC1	none (no result: Rce1 inhib)
CC1CCCCC1n1c(-c2cccnc2)n[nH]c1=S (stereo not drawn)	ALR inh 87.2 (no result: Rtt109 HAT inh)
CCCCCCCCNC(=S)NCCN1CCCCC1	none (no result: Efflux pump inh, ALR inh, GRK2 inh, HDAC3 inh)
CC1CCc2sc(C(=O)NC3CCCCC3)cc2C1 (stereo not drawn)	none (no result: Rce1 inhib)
C[C@@H](C(=O)Nc1nccs1)N1C(=O)C2CC=CCC2C1=O (stereo partly drawn)	none (no result: Rce1 inhib)
CCC(=O)NC(c1ccco1)c1cc(Cl)c2ccccc2c1O (stereo not drawn)	none (no result: Rce1 inhib)
CC1CCc2sc(-c3n[nH]c(=S)o3)cc2C1 (stereo not drawn)	ALR inh 98.2, Rce1 inhib inconclusive
Fc1ccc2c(c1)/C(=N/Nc1ccccn1)CCS2	ALR inh 98.7
CN(Cc1ccccc1)C(=O)COC(=O)CCC(=O)c1ccc(Cl)cc1	none (no result: Rce1 inhib)
COc1cc(Nc2nc(-c3ccccc3)c3cc(C)ccc3n2)cc(OC)c1OC	none (no result: ALR inh)
COc1ccc(Nc2nc(N)c3ccccc3n2)c(OC)c1	ALR inh 84.0
Cc1cc(C)nc(SCc2cc(=O)c(OC(=O)c3cc([N+](=O)[O-])ccc3Cl)co2)n1	ALR inh 94
COc1ccc(-c2[nH]c(-c3ccccc3)nc2SCC(=O)Nc2nccs2)cc1	ALR inh 98.3 (no result: Rce1 inhib, HDAC3 inh)
CN(CCCNC(=O)c1cccc(N2CCCC2=O)c1)c1ccccc1	ALR inh 98.4
CCOc1ccc(-n2c(C)cc(/C=C3/C(=N)N4C(=NC3=O)SN=C4S(C)(=O)=O)c2C)cc1	ALR inh 97.8
CN(C)c1ccc(/C=C/C(=O)c2cccnc2)cc1	ALR inh 99.2
O=C(c1cc2ccccc2[nH]1)N(Cc1cccnc1)CC1CCCN(C2CCCCC2)C1 (stereo not drawn)	none
COc1ccc(-c2nc(CS(=O)(=O)CC(=O)NCc3cccc(F)c3)c(C)o2)cc1	ALR inh 97.1
CC1CN(C(=O)CCC(=O)N2CCN(c3cccc(C(F)(F)F)c3)CC2)c2ccccc2O1 (stereo not drawn)	Rtt109 HAT inh inconclusive
COc1cccc(NC(=O)N2CCCCCC2)c1	none
Cc1ccc(S(=O)(=O)N2CCCCC2)cc1NC(=O)Cn1cnc2c1c(=O)n(C)c(=O)n2C	none (no result: Efflux pump inh, ALR inh, GRK2 inh, Rce1 inhib, HDAC3 inh)
O=C(CSC1=NS(=O)(=O)c2cc(F)ccc2N1)Nc1ccc(F)cc1	none (no result: ALR inh, HDAC3 inh)
O=C(Nc1cccc(F)c1)c1c(O)c2cccc3c2n(c1=O)CCC3	GRK2 inh 78.0 (no result: Rtt109 HAT inh)
CC(=O)c1ccc(NC(=O)CSC2=NS(=O)(=O)c3cc(Cl)ccc3N2)cc1	none (no result: ALR inh, HDAC3 inh)

High-throughput results deposited in PubChem by several laboratories.
